Bioassay records from PubChem BioAssay.
CRFBP-R2 agonist: agonists of CRF-BP/CRF-R2 complex, primary screen, cell-based, HEK293, calcium dye fluorescence, uHTS; activation, % at 13.2 µM; AID 588473, 2011; calcium dye fluorescence (FLIPR); percent of saturating CRF peptide response; 0.46% of 350,000 active;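 active means activation of at least 50%, plus an integration ratio under a set limit after plate pattern correction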;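 further: plate controls were neutral control wells without compound for no effect and CRF at EC100 for full effect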
CRFR2-BP antag: antagonists of CRF-BP/CRF-R2 complex, primary screen, cell-based, HEK293, calcium dye fluorescence, uHTS | CRF-induced calcium fluorescence | inhibition, % at 11.8 µM | 0.59% of 350,000 active;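 active means inhibition of the ligand-induced calcium signal above about 50% at the single tested concentration, limit read from the data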
IDE cell activ: human IDE activators in live cells, primary screen, fluorescence polarization, HEK cells, FAbeta-B substrate; FAbeta-B cleavage; 0% vehicle, 100% cell-free pure enzyme wells; activation, % at 5.96 µM; 0.073% of 340,000 active; AID 493087, 2011;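 active means activation above the mean of all tested compounds plus 3 SD, set per screening campaign, cut at about 17% in these data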
Target sequence (P14735 whole entry, looked up): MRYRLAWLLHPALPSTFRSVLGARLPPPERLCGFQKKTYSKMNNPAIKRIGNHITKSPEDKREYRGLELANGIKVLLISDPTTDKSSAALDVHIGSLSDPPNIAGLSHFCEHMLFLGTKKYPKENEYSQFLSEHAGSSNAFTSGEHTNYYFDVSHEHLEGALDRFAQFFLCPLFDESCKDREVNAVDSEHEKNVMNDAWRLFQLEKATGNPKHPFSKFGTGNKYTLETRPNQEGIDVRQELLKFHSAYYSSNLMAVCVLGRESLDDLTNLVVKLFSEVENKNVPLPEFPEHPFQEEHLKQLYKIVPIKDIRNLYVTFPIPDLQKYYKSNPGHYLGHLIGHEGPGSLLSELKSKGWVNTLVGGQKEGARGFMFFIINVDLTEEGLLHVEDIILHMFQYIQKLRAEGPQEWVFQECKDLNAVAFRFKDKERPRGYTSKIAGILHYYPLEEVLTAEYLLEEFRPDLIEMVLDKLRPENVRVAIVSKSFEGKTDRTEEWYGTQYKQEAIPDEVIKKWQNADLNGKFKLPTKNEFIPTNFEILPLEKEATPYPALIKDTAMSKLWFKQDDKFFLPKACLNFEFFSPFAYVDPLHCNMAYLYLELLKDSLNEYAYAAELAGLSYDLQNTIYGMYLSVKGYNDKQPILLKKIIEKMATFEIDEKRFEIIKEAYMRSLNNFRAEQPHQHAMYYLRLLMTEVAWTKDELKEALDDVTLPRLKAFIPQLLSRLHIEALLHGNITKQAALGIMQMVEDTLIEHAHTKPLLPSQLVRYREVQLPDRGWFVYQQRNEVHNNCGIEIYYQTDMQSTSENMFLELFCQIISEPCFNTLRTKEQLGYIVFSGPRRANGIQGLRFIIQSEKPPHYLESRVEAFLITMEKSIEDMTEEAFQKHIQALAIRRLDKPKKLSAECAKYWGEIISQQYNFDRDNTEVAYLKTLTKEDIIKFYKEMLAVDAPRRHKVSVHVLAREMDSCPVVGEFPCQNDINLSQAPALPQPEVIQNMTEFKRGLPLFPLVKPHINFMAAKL
IDE cell inh: human IDE inhibitors in live cells, primary screen, fluorescence polarization, HEK cells, FAbetaB substrate | inhibition, % at 5.59 µM | FAbetaB cleavage | Insulin-degrading enzyme (Homo sapiens), P14735 | 0.41% of 320,000 active;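 active means percent inhibition above the average of all tested compounds plus 3 SD, set per screening campaign, cut at about 16% in these data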;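 further: IDE supplied by intact live HEK cells; FP after avidin binding of uncleaved biotin substrate so inhibition keeps polarization high; 0% = DMSO wells and 100% = 60 µM reference IDE inhibitor Ii1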
RTF Ca sens inh: cardiac RTF calcium sensitivity inhibitors, primary screen, biochemical, IANBD-TnC fluorescence, EC70 calcium. IANBD-labeled cardiac RTF, Ca2+ fluorescence. 0.12% of 340,000 active. inhibition, % at 7.15 µM. Troponin I, cardiac muscle (Homo sapiens) + Troponin T, cardiac muscle (Homo sapiens) + …;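 active means inhibition above the mean inhibition of all tested compounds plus 3 SD, cut at about 17% in these data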;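 further: assay run at fixed EC70 calcium of 1.6 mM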
RTF Ca sens act: cardiac RTF calcium sensitivity activators, primary screen, biochemical, IANBD-TnC fluorescence, EC20 calcium; Troponin I, cardiac muscle (Homo sapiens) + Troponin T, cardiac muscle (Homo sapiens) + …; IANBD-labeled TnC RTF fluorescence at EC20 calcium; 0% EC20 calcium, 100% full calcium; activation, % at 7.2 µM; 0.24% of 340,000 active;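 active means activation above the mean over all tested compounds plus 3 SD, cut at about 30% in these data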;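 further: rise in fluorescence read as greater calcium sensitivity of cardiac thin filaments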
Active calls of the source: *; / = no result shown. In the library only some 1.5% were active in any assay of this set; here they are far more common.

SMILES	CRFBP-R2 agonist	CRFR2-BP antag	IDE cell activ	IDE cell inh	RTF Ca sens inh	RTF Ca sens act
CC1(C)C2CC=C(/C=N/NC(=O)c3ccccc3O)C1C2 (stereo unspecified)	47	59*	-3	2	-7	1
COc1ccc(C(=O)NNC(=S)NC(=O)c2ccc(OC)cc2)cc1	51*	10	0	-3	5	0
CCCCC1OC23CCCCC2C(C#N)(C#N)C1(C#N)C(=N)O3 (stereo unspecified)	4	-12	6	7	-32	46*
N#CC1=C(N)Oc2ccc3ccc(O)cc3c2C1c1ccsc1 (stereo unspecified)	71*	-44	-8	/	-106	99*
O=C(CN1C(=O)COc2ccc(S(=O)(=O)N3CCOCC3)cc21)NCc1ccccn1	2	5	8	1	-14	1
CCNc1nc(NC(C)(C)C)nc(Oc2ccc(=O)n(-c3ccccc3)n2)n1	0	-21	-3	-1	-13	2
O=C(c1ccc(Cl)cc1)N1CCN(c2ccc([N+](=O)[O-])c(NCc3cccnc3)c2)CC1	-3	3	9	-8	-5	1
O=c1c2cc(Cl)ccc2nc(-c2ccccc2)n1O	-2	5	6	-1	11	3
O=C(CCN1C(=O)/C(=C/c2ccc(F)cc2)SC1=S)N[C@@H](CO)Cc1ccccc1	0	-8	6	3	-1	-3
OCC1(Cc2ccccc2)CCCN(Cc2ccn[nH]2)C1 (stereo unspecified)	-1	-7	4	1	-15	-1
COc1cc(SC)ccc1C(=O)NCCNC(=O)c1nonc1N	0	3	7	2	-6	-3
CC1=NNC(=O)/C1=C\c1cn(-c2ccccc2)nc1-c1cccs1	80*	-57	-4	8	-4	3
Cc1ccc(SCc2cc(=O)[nH]c(/N=C(\N)Nc3ccc(C)c(C)c3)n2)cc1	3	-30	5	2	3	-4
COc1ccc(/C=N/NS(=O)(=O)c2ccccc2)cc1OC(=O)c1ccc(C)cc1	-3	51*	1	-2	4	1
COc1ccc(/C=N/N2CCN(c3ccc(Cl)cc3)CC2)cc1O	-2	14	-17	10	1	2
CCOc1c(OC(C)=O)ccc(/C=C/c2ccc3cccc(OC(C)=O)c3n2)c1[N+](=O)[O-]	-1	1	7	-6	-4	0
CN(C)c1ccc(/C=C2\SC(=O)N(CC(O)Cn3c4ccccc4c4ccccc43)C2=O)cc1 (stereo unspecified)	96*	-103	-5	4	-16	55*
CCCCCCCCCCCC1=C(O)C(=O)C=C(O)C1=O	62*	-88	5	7	10	-13
COc1ccc(OC)c(CN2CCN(S(=O)(=O)c3ccc(NC(C)=O)cc3)CC2)c1	-7	53*	3	3	-5	-3
O=C(COC(=O)c1cc(=O)[nH]c2ccccc12)NC(=O)c1ccccc1	6	-9	-4	2	-5	0
COc1cc(CN(C(=O)c2ccco2)c2ccc(C)cc2)ccc1O	-4	29	-4	1	0	2
COC(=O)c1ccc(COc2ccc(CNCc3ccc(Cl)cc3)cc2)cc1	3	8	0	0	-6	2
CC1CCN(c2ccc3c(c2)S(=O)(=O)c2ccccc2C3=O)CC1	36	-25	-7	12	-30	21
COc1ccc2c(ccc[n+]2[O-])c1	-4	19	-1	/	-2	-1
O=C(O)CC1(CC(=O)Nc2cc3ccccc3cn2)CCCCC1	0	-2	/	1	/	/
SMILES	CRFBP-R2 agonist	CRFR2-BP antag	IDE cell activ	IDE cell inh	RTF Ca sens inh	RTF Ca sens act
COc1ccc(C2=C/C(=C/c3cccnc3)C(=O)O2)cc1OC	144*	-104	-6	-2	-10	4
CCC1CCCCN1CCCNC(=O)c1cn(C)c2ccc(S(=O)(=O)N(C)C3CCCCC3)cc2c1=O (stereo unspecified)	1	56*	3	0	-2	1
N#C/C(=C1\CCCN1)c1nc2ccccc2c(=O)[nH]1	-2	68*	10	4	4	3
CC(=O)c1ccc(NC(=O)CCCN2C(=O)COc3ccc(C)cc32)cc1	12	-30	1	-1	-3	-4
O=C(Nc1ccc(C(=O)N2CCCC2)cc1)c1ccccc1F	1	66*	8	-3	-2	10
O=C(N/N=C/c1cc(Cl)cc(Cl)c1O)c1ccncc1	109*	-86	-2	14	-33	18
COc1cc(/C=C2/SC(=Nc3ccc(O)cc3)NC2=O)cc(OC)c1O	13	-16	-113	58*	-5	8
COC(=O)c1sccc1NS(=O)(=O)c1ccccc1	1	118*	3	2	-8	-3
CCCn1c(N/N=C\C=C\c2ccccc2)nc2c1c(=O)[nH]c(=O)n2C	0	2	-2	16*	4	0
O=C1CC(Nc2cc(=O)[nH]c(=O)[nH]2)C(=O)N1c1ccccc1Cl (stereo unspecified)	2	82*	6	3	-1	-2
O=C(Nc1nc2c(Br)cccc2s1)C1CC1	1	-2	2	4	-6	-3
Cc1cnc(C(=O)Oc2c(C)ccc(C)c2C)cn1	0	-7	6	2	-3	-1
CC(C)N(C(=O)COC(=O)c1cncc(Br)c1)C(C)C	2	104*	-3	1	-1	2
COc1ccc(-c2nnc(-c3cc4ccccc4oc3=O)o2)cc1	-1	26	8	0	-1	5
O=C(NC1CCOC1=O)c1ccccc1 (stereo unspecified)	-2	-4	-7	/	5	2
O=c1c2ccccc2c(-c2ccc(O)cc2)nn1-c1cccc(C(F)(F)F)c1	1	57*	3	5	0	0
CCCCC(=O)NC(=S)NNC(=O)c1ccc(OC)cc1	85*	31	-5	-3	-16	3
Cc1ccnc(NC(=O)Nc2ccc(Br)cc2Cl)c1	0	-24	1	-4	-13	2
CC1(C)CC(=O)C=C(C#CC2(O)CCCCC2)C1	0	-8	/	/	/	/
COc1ccc(C(=O)Nc2ccc(C3CC3(Cl)Cl)cc2)cc1 (stereo unspecified)	3	75*	3	5	-4	5
